For some of these results: Potency and affinity values are given separately.
How the values were obtained:
Set-up in all cases: scale not given: direction of the effect not stated beside the values
[1] = target: Protein translocase subunit SecA (Escherichia coli (strain K12)) (UniProt P10408); experiment: Assay to Identify E. coli SecA ATPase Inhibitors; assay type: functional; conditions: 30 µM
[2] = target: T1, Ubiquitin-activating enzyme e1, putative (Leishmania donovani (strain BPK282A1)) (UniProt E9BSI1); experiment: Leishmania donovani Ubiquitin Activating Enzyme (LdE1); assay type: functional; conditions: 30 µM
T1 sequence (whole entry): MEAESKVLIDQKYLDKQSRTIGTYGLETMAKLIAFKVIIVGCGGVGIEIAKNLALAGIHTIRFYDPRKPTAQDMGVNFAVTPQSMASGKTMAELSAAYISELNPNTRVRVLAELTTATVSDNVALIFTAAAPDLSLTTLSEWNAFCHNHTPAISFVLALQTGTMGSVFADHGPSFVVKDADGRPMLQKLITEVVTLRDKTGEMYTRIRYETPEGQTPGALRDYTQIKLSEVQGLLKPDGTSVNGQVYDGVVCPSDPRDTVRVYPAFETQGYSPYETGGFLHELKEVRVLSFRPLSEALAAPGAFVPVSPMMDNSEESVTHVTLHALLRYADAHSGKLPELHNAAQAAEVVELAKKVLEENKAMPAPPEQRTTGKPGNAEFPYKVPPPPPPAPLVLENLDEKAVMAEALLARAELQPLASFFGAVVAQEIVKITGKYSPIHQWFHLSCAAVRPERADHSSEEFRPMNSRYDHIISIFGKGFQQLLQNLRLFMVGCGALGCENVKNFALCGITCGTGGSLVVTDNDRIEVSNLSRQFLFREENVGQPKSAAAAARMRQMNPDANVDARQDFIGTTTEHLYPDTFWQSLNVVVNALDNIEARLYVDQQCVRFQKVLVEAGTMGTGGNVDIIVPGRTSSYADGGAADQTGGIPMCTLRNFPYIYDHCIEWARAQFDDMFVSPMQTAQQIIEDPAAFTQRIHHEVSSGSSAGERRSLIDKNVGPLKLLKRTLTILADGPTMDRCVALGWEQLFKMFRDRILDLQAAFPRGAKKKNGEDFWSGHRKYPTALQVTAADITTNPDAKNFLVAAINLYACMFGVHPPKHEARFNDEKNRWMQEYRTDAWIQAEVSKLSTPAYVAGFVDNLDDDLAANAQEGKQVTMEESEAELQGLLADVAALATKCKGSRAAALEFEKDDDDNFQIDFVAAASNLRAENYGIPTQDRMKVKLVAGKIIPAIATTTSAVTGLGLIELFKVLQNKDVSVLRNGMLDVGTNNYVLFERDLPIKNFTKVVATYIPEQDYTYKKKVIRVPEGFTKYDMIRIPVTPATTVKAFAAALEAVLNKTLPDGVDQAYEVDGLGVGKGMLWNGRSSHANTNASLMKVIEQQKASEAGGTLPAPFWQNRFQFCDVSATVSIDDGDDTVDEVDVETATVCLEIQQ

[3] = target: AMP-activated protein kinase, AMPK (Homo sapiens) (UniProt P54646+O43741+P54619+Q9UGJ0+Q9Y478+Q13131+Q9UGI9); experiment: AMP-dependent Kinase enzyme assay. An in vitro enzyme assay that detects ADP turnover that is directly proportional to AMPK activity. This uses naive AMPK that is activated during the assay with MK-8722; assay type: functional; conditions: 30 µM
[4] = target: Sialic acid-binding Ig-like lectin 9 (Homo sapiens) (UniProt Q9Y336); experiment: Hs-Siglec9 ALPHAscreen SOP 20170721; conditions: 10 µM
Chain of Sialic acid-binding Ig-like lectin 9 (Homo sapiens) (Q9Y336 whole entry): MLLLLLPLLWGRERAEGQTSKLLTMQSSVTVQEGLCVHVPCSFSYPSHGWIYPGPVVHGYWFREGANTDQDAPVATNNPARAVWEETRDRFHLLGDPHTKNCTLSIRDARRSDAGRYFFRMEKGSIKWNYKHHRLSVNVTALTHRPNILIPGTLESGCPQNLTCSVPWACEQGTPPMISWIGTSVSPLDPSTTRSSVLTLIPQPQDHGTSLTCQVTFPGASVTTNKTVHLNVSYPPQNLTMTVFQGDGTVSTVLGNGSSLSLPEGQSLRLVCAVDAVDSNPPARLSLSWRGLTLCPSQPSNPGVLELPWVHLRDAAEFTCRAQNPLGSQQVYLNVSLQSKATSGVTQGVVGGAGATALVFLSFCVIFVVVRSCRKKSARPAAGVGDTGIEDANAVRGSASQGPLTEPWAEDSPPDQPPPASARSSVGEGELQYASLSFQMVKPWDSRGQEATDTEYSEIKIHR

Trypanosoma cruzi = experiment: Trypanosoma cruzi phosphomannomutase and mannose-1-phosphate guanylyltransferase assay; assay type: functional; conditions: 10 µM
[5] = target: T2, Arginase-2, mitochondrial (Homo sapiens) (UniProt P78540); experiment: in vitro enzyme assay to detect the production of urea directly proportional to the activity of Arginase II; assay type: functional; conditions: 33.3 µM; also: in the data most compounds retested in dose-response had high values
T2 sequence (whole entry): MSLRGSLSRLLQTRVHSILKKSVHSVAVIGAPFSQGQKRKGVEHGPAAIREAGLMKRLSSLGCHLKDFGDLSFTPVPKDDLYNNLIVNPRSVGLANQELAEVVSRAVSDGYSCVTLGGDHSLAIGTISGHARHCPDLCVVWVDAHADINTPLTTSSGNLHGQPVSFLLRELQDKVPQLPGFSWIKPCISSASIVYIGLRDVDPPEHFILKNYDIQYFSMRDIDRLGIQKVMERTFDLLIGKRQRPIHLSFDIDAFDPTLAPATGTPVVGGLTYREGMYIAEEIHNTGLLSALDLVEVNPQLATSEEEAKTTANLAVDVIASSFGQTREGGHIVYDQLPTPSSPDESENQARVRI

[6] = target: T3, Proteasome subunit beta (Trypanosoma cruzi) (UniProt O96673); experiment: Trypanosoma cruzi proteasome chymotrypsin-like activity (TcProtChymo) assay.; also: in the data most compounds retested in dose-response had high values; assay type: functional; conditions: 9.37 µM
T3 sequence (whole entry): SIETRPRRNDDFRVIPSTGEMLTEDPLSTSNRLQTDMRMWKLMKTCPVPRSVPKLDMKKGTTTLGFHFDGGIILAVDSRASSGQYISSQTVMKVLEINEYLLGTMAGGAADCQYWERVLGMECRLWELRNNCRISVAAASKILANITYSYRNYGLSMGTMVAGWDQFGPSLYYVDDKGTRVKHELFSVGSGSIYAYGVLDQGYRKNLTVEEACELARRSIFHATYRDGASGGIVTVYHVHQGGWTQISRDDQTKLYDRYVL

Homo sapiens = species on record: Homo sapiens; experiment: To identify inhibition of the IFN signalling (Jak-Stat) pathway via expression of an eGFP reporter gene under the control of an IFN-stimulated response element (ISRE) containing MxA promoter.; assay type: functional; conditions: 30 µM
[7] = target: T4, Tyrosyl-tRNA synthetase, putative (Trypanosoma cruzi (strain CL Brener)) (UniProt Q4DSP6); experiment: Trypanosoma cruzi tyrosyl tRNA synthetase (TcYRS) _High Tyrosine SOP; assay type: functional; conditions: 30 µM; also: in the data most compounds retested in dose-response had high values
T4 sequence (whole entry): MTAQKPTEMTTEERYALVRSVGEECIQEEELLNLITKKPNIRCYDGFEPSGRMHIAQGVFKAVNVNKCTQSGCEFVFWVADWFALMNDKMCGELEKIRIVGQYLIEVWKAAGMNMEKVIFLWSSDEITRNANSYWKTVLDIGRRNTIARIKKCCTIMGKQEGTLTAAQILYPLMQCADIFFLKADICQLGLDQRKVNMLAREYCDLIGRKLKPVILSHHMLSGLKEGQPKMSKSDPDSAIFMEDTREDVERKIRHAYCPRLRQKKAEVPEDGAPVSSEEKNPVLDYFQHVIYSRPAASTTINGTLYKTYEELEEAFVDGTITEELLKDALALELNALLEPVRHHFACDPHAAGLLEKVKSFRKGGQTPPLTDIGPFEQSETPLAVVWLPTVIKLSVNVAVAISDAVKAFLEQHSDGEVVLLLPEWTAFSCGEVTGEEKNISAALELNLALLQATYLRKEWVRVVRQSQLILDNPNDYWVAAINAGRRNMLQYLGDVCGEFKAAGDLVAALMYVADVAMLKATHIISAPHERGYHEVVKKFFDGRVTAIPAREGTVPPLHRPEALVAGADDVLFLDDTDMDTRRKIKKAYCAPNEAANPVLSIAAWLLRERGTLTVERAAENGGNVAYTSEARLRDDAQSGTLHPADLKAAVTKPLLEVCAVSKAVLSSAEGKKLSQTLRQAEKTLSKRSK

[8] = target: T4, Tyrosyl-tRNA synthetase, putative (Trypanosoma cruzi (strain CL Brener)); experiment: Trypanosoma cruzi tyrosyl tRNA synthetase (TcYRS) SOP; assay type: functional; conditions: 30 µM
[9] = target: Chromo domain-containing protein 1 (Saccharomyces cerevisiae (strain ATCC 204508 / S288c) (Baker's yeast)) (UniProt P32657); experiment: ScCHD-1 Enzyme Inhibition Assay; assay type: functional; conditions: 30 µM; also: in the data most compounds retested in dose-response had high values
Chain of Chromo domain-containing protein 1 (Saccharomyces cerevisiae (strain ATCC 204508 / S288c) (Baker's yeast)) (P32657 whole entry, the tested form may be a part): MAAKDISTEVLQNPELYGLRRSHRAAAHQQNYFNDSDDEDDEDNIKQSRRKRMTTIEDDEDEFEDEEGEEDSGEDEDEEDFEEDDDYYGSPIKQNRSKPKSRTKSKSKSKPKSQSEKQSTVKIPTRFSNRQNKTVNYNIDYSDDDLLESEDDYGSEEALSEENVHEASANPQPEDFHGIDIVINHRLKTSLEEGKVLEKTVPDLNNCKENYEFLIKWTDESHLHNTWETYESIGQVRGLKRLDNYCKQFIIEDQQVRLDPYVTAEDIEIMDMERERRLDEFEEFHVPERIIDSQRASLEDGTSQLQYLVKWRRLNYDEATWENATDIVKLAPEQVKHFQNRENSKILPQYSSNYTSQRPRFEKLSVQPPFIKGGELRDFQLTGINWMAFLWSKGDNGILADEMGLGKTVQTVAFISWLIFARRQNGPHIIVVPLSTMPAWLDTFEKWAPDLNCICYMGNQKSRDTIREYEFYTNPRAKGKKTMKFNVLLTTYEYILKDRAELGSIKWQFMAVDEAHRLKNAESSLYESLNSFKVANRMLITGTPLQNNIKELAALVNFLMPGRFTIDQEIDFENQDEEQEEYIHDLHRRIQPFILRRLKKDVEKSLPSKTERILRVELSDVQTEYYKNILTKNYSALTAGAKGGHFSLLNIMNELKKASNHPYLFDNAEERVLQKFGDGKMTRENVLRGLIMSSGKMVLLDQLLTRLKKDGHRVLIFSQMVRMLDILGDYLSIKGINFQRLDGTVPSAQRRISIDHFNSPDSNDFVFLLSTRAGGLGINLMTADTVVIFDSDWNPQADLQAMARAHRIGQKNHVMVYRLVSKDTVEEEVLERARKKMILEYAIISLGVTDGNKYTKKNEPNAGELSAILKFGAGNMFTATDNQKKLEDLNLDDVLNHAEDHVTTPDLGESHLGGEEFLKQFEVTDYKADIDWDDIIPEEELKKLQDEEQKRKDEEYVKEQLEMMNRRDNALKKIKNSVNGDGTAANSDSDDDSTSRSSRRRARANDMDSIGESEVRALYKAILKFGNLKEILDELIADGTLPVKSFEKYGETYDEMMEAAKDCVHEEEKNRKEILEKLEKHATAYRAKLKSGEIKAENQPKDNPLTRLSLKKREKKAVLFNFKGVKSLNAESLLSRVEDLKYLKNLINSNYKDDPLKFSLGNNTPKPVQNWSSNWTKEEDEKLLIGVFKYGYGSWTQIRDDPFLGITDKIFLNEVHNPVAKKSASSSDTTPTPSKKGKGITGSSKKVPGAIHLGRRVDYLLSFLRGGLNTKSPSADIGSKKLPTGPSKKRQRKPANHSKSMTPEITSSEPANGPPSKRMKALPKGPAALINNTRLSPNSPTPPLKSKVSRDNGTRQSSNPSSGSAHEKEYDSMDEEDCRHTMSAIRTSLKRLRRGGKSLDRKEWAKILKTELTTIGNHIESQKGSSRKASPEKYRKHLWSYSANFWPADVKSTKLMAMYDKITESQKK

Chain of Protein translocase subunit SecA (Escherichia coli (strain K12)) (P10408 whole entry): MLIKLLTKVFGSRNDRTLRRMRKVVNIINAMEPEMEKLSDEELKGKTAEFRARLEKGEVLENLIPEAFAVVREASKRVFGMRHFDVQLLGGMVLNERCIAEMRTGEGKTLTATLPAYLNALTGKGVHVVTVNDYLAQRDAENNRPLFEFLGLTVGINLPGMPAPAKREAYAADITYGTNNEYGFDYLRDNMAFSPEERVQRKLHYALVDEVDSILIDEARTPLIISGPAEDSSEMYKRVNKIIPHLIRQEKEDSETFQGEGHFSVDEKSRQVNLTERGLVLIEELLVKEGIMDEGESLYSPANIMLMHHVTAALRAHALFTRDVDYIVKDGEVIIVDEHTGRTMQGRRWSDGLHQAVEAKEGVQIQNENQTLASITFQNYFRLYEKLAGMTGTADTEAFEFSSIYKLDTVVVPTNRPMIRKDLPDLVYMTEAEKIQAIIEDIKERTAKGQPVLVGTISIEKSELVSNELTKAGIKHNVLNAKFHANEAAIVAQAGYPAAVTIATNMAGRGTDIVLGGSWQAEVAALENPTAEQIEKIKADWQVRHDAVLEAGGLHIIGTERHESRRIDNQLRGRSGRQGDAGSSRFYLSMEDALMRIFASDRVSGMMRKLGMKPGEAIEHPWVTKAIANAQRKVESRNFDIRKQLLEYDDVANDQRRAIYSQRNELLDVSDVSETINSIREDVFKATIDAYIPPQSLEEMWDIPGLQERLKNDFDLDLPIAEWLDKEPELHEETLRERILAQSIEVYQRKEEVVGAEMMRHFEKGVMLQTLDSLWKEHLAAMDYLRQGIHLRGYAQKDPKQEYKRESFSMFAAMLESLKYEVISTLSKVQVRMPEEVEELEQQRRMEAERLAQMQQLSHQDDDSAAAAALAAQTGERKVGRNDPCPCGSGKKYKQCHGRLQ

Q: For CC(C)OCCN(Cc1cccc(O)c1)C1CCC(O)CC1 (stereo not drawn), which Percent Effect [1] is on record?
A: The Percent Effect was -4.61%.

Q: And the Percent Effect [2]?
A: Its Percent Effect is 0%.

Q: And the Percent Effect [3]?
A: The Percent Effect was -1.14%.

Q: And the Percent Effect [4]?
A: The Percent Effect was -7.69%.

Q: And the Percent Effect (Trypanosoma cruzi)?
A: Its Percent Effect is -5.96%.

Q: And the Percent Effect [5]?
A: The Percent Effect was 0.744%.

Q: And the Percent Effect [6]?
A: The Percent Effect was 4.89%.

Q: And the Percent Effect (Homo sapiens)?
A: The Percent Effect was -1.68%.

Q: What about the Percent Effect [7] of the same compound?
A: The Percent Effect was 0%.

Q: And the Percent Effect [8]?
A: Its Percent Effect is -1.24%.

Q: And the Percent Effect [9]?
A: Its Percent Effect is -0.807%.

Q: What does the source list for O=C(NCc1nnc2ccccn12)N1CCc2sccc2C1?
A: Percent Effect [1]: -3.42%; Percent Effect [2]: -6.33%; Percent Effect [3]: 6.9%; Percent Effect [4]: 2.84%; Percent Effect (Trypanosoma cruzi): -1.33%; Percent Effect [5]: 1.94%; Percent Effect [6]: 7.89%; Percent Effect (Homo sapiens): 11.1%; Percent Effect [7]: 2.08%; Percent Effect [8]: 7.59%; Percent Effect [9]: -7.88%

Q: CCS(=O)(=O)N1CCC(c2cc3n(n2)[C@@H](C(F)(F)F)C[C@@H](C)N3)CC1 was tested. Which Percent Effect [1] did it give?
A: The Percent Effect was -3.21%.

Q: What about the Percent Effect [2] of the same compound?
A: The Percent Effect was 9.46%.

Q: And the Percent Effect [3]?
A: Its Percent Effect is -29.7%.

Q: What about the Percent Effect [4] of the same compound?
A: The Percent Effect was -2.76%.

Q: And the Percent Effect (Trypanosoma cruzi)?
A: Its Percent Effect is -4.15%.

Q: And the Percent Effect [5]?
A: The Percent Effect was 2.09%.

Q: What about the Percent Effect [6] of the same compound?
A: Its Percent Effect is 4.37%.

Q: What about the Percent Effect (Homo sapiens) of the same compound?
A: The Percent Effect was 11.3%.

Q: What about the Percent Effect [7] of the same compound?
A: The Percent Effect was -1.07%.

Q: And the Percent Effect [8]?
A: Its Percent Effect is 6.49%.

Q: What about the Percent Effect [9] of the same compound?
A: The Percent Effect was -7.22%.

Q: CN(Cc1csc(-c2cccs2)n1)C(=O)CCn1ccccc1=O was tested. Which Percent Effect [1] did it give?
A: The Percent Effect was -4.95%.

Q: What about the Percent Effect [2] of the same compound?
A: Its Percent Effect is 8%.

Q: And the Percent Effect [3]?
A: The Percent Effect was -1.99%.

Q: And the Percent Effect [4]?
A: Its Percent Effect is 4.47%.

Q: And the Percent Effect (Trypanosoma cruzi)?
A: The Percent Effect was -1.07%.

Q: What about the Percent Effect [5] of the same compound?
A: Its Percent Effect is 5.21%.

Q: And the Percent Effect [6]?
A: Its Percent Effect is 22.7%.

Q: And the Percent Effect (Homo sapiens)?
A: Its Percent Effect is 10.8%.

Q: And the Percent Effect [7]?
A: Its Percent Effect is 3.83%.

Q: What about the Percent Effect [8] of the same compound?
A: The Percent Effect was 11.1%.

Q: And the Percent Effect [9]?
A: Its Percent Effect is -4.75%.

Q: Which results are given for CC(=O)N1CCC(Oc2ccc(C#N)cn2)CC1?
A: Percent Effect [1]: -4.01%; Percent Effect [2]: 8.22%; Percent Effect [3]: 1.71%; Percent Effect [4]: 12.9%; Percent Effect (Trypanosoma cruzi): 2.94%; Percent Effect [5]: 7.27%; Percent Effect [6]: 4.44%; Percent Effect (Homo sapiens): 11.1%; Percent Effect [7]: 4.3%; Percent Effect [8]: 12.5%; Percent Effect [9]: -5.65%

Q: O=C(NC1CC1)N1CCc2ncnc(-c3ccncc3)c2CC1 was tested. Which Percent Effect [1] did it give?
A: Its Percent Effect is 5.45%.

Q: What about the Percent Effect [2] of the same compound?
A: The Percent Effect was 10.7%.

Q: And the Percent Effect [3]?
A: Its Percent Effect is 17.6%.

Q: What about the Percent Effect [4] of the same compound?
A: The Percent Effect was 1.38%.

Q: And the Percent Effect (Trypanosoma cruzi)?
A: The Percent Effect was -6.37%.

Q: And the Percent Effect [5]?
A: The Percent Effect was -55.4%.

Q: And the Percent Effect [6]?
A: The Percent Effect was 12%.

Q: And the Percent Effect (Homo sapiens)?
A: Its Percent Effect is 4.1%.

Q: What about the Percent Effect [7] of the same compound?
A: Its Percent Effect is 2.08%.

Q: And the Percent Effect [8]?
A: The Percent Effect was 25%.

Q: What about the Percent Effect [9] of the same compound?
A: The Percent Effect was -4.64%.

Q: Which results are given for Cn1ccnc1SCc1nc(C(C)(C)NC(=O)OC(C)(C)C)no1?
A: Percent Effect [1]: -5.41%; Percent Effect [2]: 18.7%; Percent Effect [3]: -1.15%; Percent Effect [4]: 21.2%; Percent Effect (Trypanosoma cruzi): 5.94%; Percent Effect [5]: 2.08%; Percent Effect [6]: 10.6%; Percent Effect (Homo sapiens): 21.2%; Percent Effect [7]: 6.01%; Percent Effect [8]: 16.1%; Percent Effect [9]: -9.46%

Q: Cc1ccc(-c2nc(CNCCn3cccn3)cs2)o1 was tested. Which Percent Effect [1] did it give?
A: Its Percent Effect is 1.6%.

Q: And the Percent Effect [2]?
A: Its Percent Effect is -429%.

Q: What about the Percent Effect [3] of the same compound?
A: Its Percent Effect is 4.22%.

Q: And the Percent Effect [4]?
A: Its Percent Effect is -1.49%.

Q: What about the Percent Effect (Trypanosoma cruzi) of the same compound?
A: Its Percent Effect is 1.13%.

Q: What about the Percent Effect [5] of the same compound?
A: The Percent Effect was 4.6%.

Q: And the Percent Effect [6]?
A: Its Percent Effect is 8.19%.

Q: What about the Percent Effect (Homo sapiens) of the same compound?
A: The Percent Effect was 10.3%.

Q: What about the Percent Effect [7] of the same compound?
A: The Percent Effect was 11.3%.

Q: What about the Percent Effect [8] of the same compound?
A: Its Percent Effect is 4.88%.

Q: And the Percent Effect [9]?
A: Its Percent Effect is 1.79%.
